proKLK7 act – proKLK7 zymogen activators, primary screen, biochemical, fluorescence intensity; purified proKLK7, EDANS-DABCYL substrate fluorescence; 100% is mature enzyme control, 0% vehicle; 370,000 tested, 0.9% active; activation, % at 7 µM; Kallikrein-7 (Homo sapiens), P49862;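 active = activation above the mean of all tested compounds plus 3 SD, computed per campaign excluding outliers beyond control limits, cut at about 13% in these data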
Target sequence (P49862 whole entry, looked up): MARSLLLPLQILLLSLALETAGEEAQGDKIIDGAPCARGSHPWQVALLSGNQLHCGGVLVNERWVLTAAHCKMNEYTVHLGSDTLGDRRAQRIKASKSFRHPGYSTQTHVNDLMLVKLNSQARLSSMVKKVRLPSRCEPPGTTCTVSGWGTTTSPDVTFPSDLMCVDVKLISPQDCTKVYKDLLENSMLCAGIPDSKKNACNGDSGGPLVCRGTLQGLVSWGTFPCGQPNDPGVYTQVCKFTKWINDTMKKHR
ADAM17 inh – ADAM17 inhibitors, primary screen, biochemical, QFRET. inhibition, % at 6.95 µM. recombinant ADAM17, EDANS/DABCYL FRET peptide cleavage. Disintegrin and metalloproteinase domain-containing protein 17 (Homo sapiens), P78536. AID 720648, 2013. 370,000 tested, 0.83% active;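 active = inhibition above the mean of compounds lying between control limits plus 3 SD, set per campaign, cut at about 8.5% in these data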;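 also: 0% = DMSO-only wells as the low control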
V-ATPase pH – regulators of yeast V-ATPase proton pumping, primary screen, pHLuorin cytosolic pH fluorescence; S. cerevisiae; 350,000 tested, 0.37% active; response, % at 10 µM; AID 504577, 2011; in the data active = response mostly above about 7.3%, no sharp cut-off; inactive = mostly below about 5.4%; also: actives read high
ADAM10 inh – human ADAM10 inhibitors, primary screen, biochemical, QFRET, HTS; Disintegrin and metalloproteinase domain-containing protein 10 (Homo sapiens), O14672; recombinant ADAM10, EDANS/DABCYL FRET peptide cleavage, 3 h; inhibition, % at 7 µM; 370,000 tested, 0.62% active; AID 720582, 2013;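 active = inhibition above a per-campaign cutoff equal to the mean of compounds falling between control-based bounds plus 3 SD, cut at about 20% in these data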;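 also: 0% = DMSO wells while the 100% control is not disclosed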
ADAM10 ctr – ADAM10 inhibitors, counter-screen for ADAM17 exosite inhibitor project, biochemical, FRET, human ADAM10; 2,900 tested, 47% active; inhibition, % at 6.95 µM; recombinant ADAM10, EDANS/DABCYL FRET peptide cleavage, 3 h; shares compounds with ADAM17 inh;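 active = mean inhibition over the triplicate runs exceeds the activity threshold set in the earlier primary screen, cut at about 20% in these data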;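 also: 0% = DMSO wells and 100% = marimastat wells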
ADAM17 confirm – ADAM17 inhibitors, hit retest, confirmation, biochemical, QFRET peptide cleavage. shares compounds with ADAM17 inh. AID 743257, 2014. inhibition, % at 6.95 µM. 2,900 tested, 65% active. recombinant ADAM17, EDANS/DABCYL QFRET peptide cleavage;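 active = mean inhibition across replicates above the hit cutoff set in the primary screen, cut at about 8.5% in these data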;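 also: 0% = DMSO wells and 100% = marimastat wells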
Starred values were filed as active, the others as inactive; x = not tested or not shown. Hits are enriched below; roughly 2.3% of the tested compounds scored in any of these assays.

SMILES	proKLK7 act	ADAM17 inh	V-ATPase pH	ADAM10 inh	ADAM10 ctr	ADAM17 confirm
N=c1c2c(ccn1CCCCc1ccccc1)Oc1ccc3ccccc3c1C2c1ccccc1 (stereo not given)	x	9.6*	x	20	20*	14*
COc1ccc(CC(=O)N2CCC(c3ccccc3)C2)cc1 (stereo not given)	0	2	0	4	x	x
NS(=O)(=O)c1cccc(NC(=O)COC(=O)CCSc2ccccc2)c1	0	-2	-3	0	x	x
COC(=O)C1=C(C)N(Cc2ccc(Cl)cc2)C(=S)NC1c1ccc(Cl)cc1 (stereo not given)	0	0	x	5	x	x
CCOc1ccc(NC(=O)COC(=O)c2ccc(S(=O)(=O)N3CCOCC3)cc2)cc1	0	-6	0	-11	x	x
Cc1ccc(C)c(C(=O)OCC(=O)Nc2cccc(S(=O)(=O)N3CCCCC3)c2)c1	0	12*	0	8	32*	19*
Oc1ccc(C[C@H]2CNCCN2CCC23CC4CC(CC(C4)C2)C3)cc1	0	11*	0	14	2	2
COC(=O)[C@]12C[C@H](CC(=O)NCc3cccs3)C(=O)N(Cc3cccc4ccccc34)C1=C[C@H](C(C)C)O[C@@H]2C1CC1	0	8	x	19	x	x
CCO[C@H]1OC(C(=O)NCc2nc3ccccc3[nH]2)=C[C@@H](c2csc3ccccc23)[C@@H]1CCCO	0	12*	-1	12	6	6
CC(C)NC(=O)N(C)C[C@H]1Oc2ccc(NC(=O)Cc3ccccc3)cc2C(=O)N([C@H](C)CO)C[C@@H]1C	1	9.1*	0	1	-9	1
COc1ccc([C@H]2C[C@@H](O)[C@H](n3cc(COC(=O)c4ccccc4)nn3)CN2Cc2cccs2)cc1	-1	-1	-1	-5	x	x
C[C@H](CO)N1C[C@H](C)[C@@H](CN(C)C(=O)c2ccncc2)OCc2cn(nn2)CCCC1=O	0	-2	x	-1	x	x
CNC(=O)CSCc1cnn(-c2ccccc2)c1-n1cccc1	-1	0	0	-8	x	x
N#CC(C#N)=C1C=C2C=C(N3CCCCCC3)CCC2CC1 (stereo not given)	10	9.7*	234*	-15	0	5
CCOc1ccc2c(C)cc(=O)oc2c1OCC	8	-40	-1	-118	x	x
COC(=O)[C@]12C[C@H](CC(=O)NCCCCc3ccccc3)C(=O)N(Cc3ccccc3)C1=C[C@H](C(C)C)O[C@@H]2C1CC1	1	17*	x	17	26*	13*
O=S(=O)(Nc1ccc(O)c(Sc2nc3ccccc3s2)c1)c1ccc(F)cc1	0	10*	3	19	34*	23*
O=C(c1ccc(F)cc1)N1CCC(C(=O)N2CCN(S(=O)(=O)c3cccc(Cl)c3)CC2)CC1	0	9.6*	-4	-4	-7	2
CC(C)(C)S(=O)(=O)N1Cc2cc(CO)ccc2[C@@H]1CCO	0	-5	x	-11	x	x
O=C(O)CCCC[n+]1ccccc1	0	2	x	-14	x	x
Oc1ccc(C[C@@H]2CNCCN2CCC23CC4CC(CC(C4)C2)C3)cc1	1	1	-2	-2	x	x
O=C(CN1C(=O)c2ccccc2S1(=O)=O)Nc1cc(S(=O)(=O)N2CCCCC2)ccc1Cl	0	10*	13	1	17	13*
COC(=O)[C@]12C[C@H](CC(=O)N3CCN(C(=O)C4CC4)CC3)C(=O)N(Cc3ccc(Cl)cc3Cl)C1=C[C@H](C1CCCC1)O[C@@H]2C	1	0	x	5	x	x
CCOC(=O)CNC(=O)C(Cc1ccc2c(c1)OCO2)NC(C)=O (stereo not given)	0	-4	x	-7	x	x
COc1cccc(C(O)c2ncc(-c3cccc(C(F)(F)F)c3)[nH]2)c1 (stereo not given)	1	10*	x	-3	14	9.8*
SMILES	proKLK7 act	ADAM17 inh	V-ATPase pH	ADAM10 inh	ADAM10 ctr	ADAM17 confirm
COc1ccc(C2C3=C(N=C4SCC(=O)N42)c2ccccc2CC3)cc1OC (stereo not given)	-1	9.3*	-1	14	-2	2
Cc1sc2nc(SCC(=O)OC(C)C)n(C)c(=O)c2c1C	-1	15*	4	-5	-6	-1
Cc1cc(Br)c2nc(-c3ccc(F)cc3)c(Cc3cccc(Cl)c3)n2c1	-1	-3	x	-9	x	x
Cc1ccccc1CNC(=O)C1C2C=CC3(CN(Cc4ccccc4)C(=O)C13)O2 (stereo not given)	0	-5	x	-9	x	x
COc1cc(C(O)c2nc(-c3ccc(F)cc3OC)cs2)ccc1F (stereo not given)	0	12*	x	3	26*	14*
O=C(c1cccs1)N1CCc2c([nH]c3ccccc23)C1c1ccccn1 (stereo not given)	1	1	6	4	x	x
COC(=O)[C@]12C[C@H](CC(=O)NCCCCc3ccccc3)C(=O)N(Cc3ccco3)C1=C[C@H](C(C)(C)C)O[C@@H]2C	0	9.3*	x	19	27*	15*
CCOC(=O)C1=CCN(S(=O)(=O)c2ccc(Br)cc2)C1c1cccc(F)c1 (stereo not given)	0	1	x	1	x	x
COc1cccc(C2=CC(c3ccc(OC)c(OC)c3OC)n3nnnc3N2)c1 (stereo not given)	6	-1	8	-6	x	x
CC(=O)c1ccccc1OCC(=O)Nc1cccc(S(=O)(=O)N2CCCC2)c1	1	9.3*	4	-11	10	4
CN(C(=O)COC(=O)c1ccccc1SCC(=O)N1CCCC1)C1CCS(=O)(=O)C1 (stereo not given)	0	9.0*	2	16	-12	0
CCCCn1c(-c2csc3c2CCCC3)n[nH]c1=S	0	13*	x	6	10	5
C[C@@H]1CC[C@]2(O[C@H](CCO)C[C@@H](O)[C@@H]2O)O1	0	8.8*	-2	8	10	4
OC(c1ccc(F)c(F)c1)c1ncc(-c2ccc(Cl)cc2)[nH]1 (stereo not given)	0	0	x	7	x	x
COc1cc(/C=C2\SC(=S)N(NC(=O)c3ccccc3OC)C2=O)ccc1O	-1	11*	0	19	23*	11*
COc1ccc(C2CC(=O)C(c3ccccc3OC)=CN2Cc2ccccc2)cc1 (stereo not given)	0	-2	x	-8	x	x
CCCCc1c(-c2ccccc2OC)ncn1Cc1c(Cl)cccc1Cl	0	-2	x	-9	x	x
CCCCCCSC1=C(C#N)C(=O)NC2(CCCCC2)S1	0	9.0*	-2	12	19	9.0*
